Measured values as given in PubChem BioAssay (NCI).
Values joined by “and” are separate entries in the source; they are usually repeats but may differ in a detail not shown here. Equal values may be shown once. About 79,000 compounds went through this panel and 15% of them were active in at least one assay; those are over-represented in the sample as a whole. Active and inactive are the calls of the source. Cut-off read from the data, not from the text of the source: active = growth inhibition above about 70%; inactive = the rest.

Columns and labels:
[1] = NCI Yeast Anticancer Drug Screen. Data for the mec2-1 strain (AID 157); conditions: S. cerevisiae mec2-1 strain, active compounds read high
In short: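 Growth inhibition is read against vehicle-treated controls after compound exposure of the mec2-1 yeast strain, which is defective in DNA damage repair or cell cycle control.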

[2] = NCI Yeast Anticancer Drug Screen. Data for the sgs1 mgt1 strain (AID 161);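 note: 0% = growth of cultures given vehicle only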; conditions: S. cerevisiae sgs1 mgt1 strain, active compounds read high
In short: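 Compounds are added to genetically altered yeast, and growth is compared with cultures given vehicle alone to give percent inhibition.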

[3] = NCI Yeast Anticancer Drug Screen. Data for the CLN2oe strain (AID 163);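 note: 0% = growth of vehicle-only control cultures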; conditions: S. cerevisiae CLN2oe strain, active compounds read high
In short: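 Compound-treated yeast; growth vs vehicle ctrl = % inhibition. Genetically altered strain (cell-cycle control).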

[4] = NCI Yeast Anticancer Drug Screen. Data for the cln2 rad14 strain (AID 165);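 note: 0% = growth equal to vehicle treated cultures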; conditions: S. cerevisiae cln2 rad14 strain, active compounds read high
In short: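 Growth inhibition, relative to vehicle-treated controls, is the read-out. The test organism is a yeast strain with defined genetic alterations, cln2 rad14.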

[5] = NCI Yeast Anticancer Drug Screen. Data for the bub3 strain (AID 167); conditions: S. cerevisiae bub3 mutant strain, active compounds read high
In short: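 Part of a panel of yeast mutants defective in DNA damage repair or cell cycle regulation. Each strain is grown with compound, and inhibition is calculated relative to solvent-treated cultures.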

[6] = NCI Yeast Anticancer Drug Screen. Data for the wt2 strain (AID 169);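 note: 0% = growth of vehicle-treated yeast cultures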; conditions: S. cerevisiae wt2 strain growth inhibition, active compounds read high
In short: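 Compound exposure of yeast; growth compared with vehicle controls; inhibition reported.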

[7] = NCI Yeast Anticancer Drug Screen. Data for the mlh1 strain (AID 171);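 note: 0% = growth of vehicle-treated control cultures of the same strain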; conditions: S. cerevisiae mlh1 strain growth inhibition, active compounds read high
In short: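 Compounds are applied to a genetically altered yeast strain, and its growth is compared with that of vehicle-treated cultures to give percent inhibition.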

[8] = NCI Yeast Anticancer Drug Screen. Data for the sgs1 strain (AID 173);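 note: 0% = growth of vehicle-only control cultures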; conditions: S. cerevisiae sgs1 mutant, active compounds read high
In short: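 Compounds applied to genetically altered yeast; growth compared with vehicle-treated cultures to give % inhibition.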

[9] = NCI Yeast Anticancer Drug Screen. Data for the mlh1 rad18 strain (AID 175); conditions: S. cerevisiae mlh1 rad18 strain growth inhibition, active compounds read high
In short: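 Cells of a genetically altered yeast strain, deficient in DNA damage repair, were treated with compound. Their growth was then compared with that of vehicle-treated cultures to give inhibition.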

[10] = NCI Yeast Anticancer Drug Screen. Data for the rad18 strain (AID 177); conditions: S. cerevisiae rad18 mutant growth inhibition, active compounds read high
In short: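 Compounds are applied to a repair-deficient yeast strain, and growth is compared with that of vehicle-treated cultures to give percent inhibition.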

[11] = NCI Yeast Anticancer Drug Screen. Data for the rad52 strain (AID 147);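 note: 0% = growth of vehicle-treated control cultures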; conditions: S. cerevisiae rad52 mutant growth inhibition, active compounds read high
In short: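 DNA repair-defective yeast; compound exposure; growth scored against vehicle controls.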

[12] = NCI Yeast Anticancer Drug Screen. Data for the wt1 strain (AID 149);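 note: 0% = growth of vehicle-treated wt1 cultures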; conditions: S. cerevisiae wt1 strain (SPY 50644) growth inhibition, active compounds read high
In short: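 The wt1 strain was treated with compounds, and growth was compared with vehicle-treated cultures to give inhibition.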

[13] = NCI Yeast Anticancer Drug Screen. Data for the rad50EPP+ strain (AID 151);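 note: 0% = growth of vehicle-treated control cultures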; conditions: S. cerevisiae rad50 mutant strain, active compounds read high
In short: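 rad50EPP+ yeast treated with test compounds. Readout: growth vs vehicle control.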

[14] = NCI Yeast Anticancer Drug Screen. Data for the mgt1 strain (AID 153); conditions: S. cerevisiae mgt1 mutant growth inhibition, active compounds read high
In short: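 Growth inhibition relative to vehicle controls was scored for the mgt1 yeast strain after compound exposure.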

[15] = NCI Yeast Anticancer Drug Screen. Data for the rad50 strain (AID 155);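 note: 0% = growth of vehicle-only cultures of the same strain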; conditions: S. cerevisiae rad50 strain growth inhibition, active compounds read high
In short: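 Cells are treated with compound, grown, and their growth is then scored against vehicle-only cultures of the same repair-deficient yeast strain.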

[16] = NCI Yeast Anticancer Drug Screen. Data for the rad14 strain (AID 159);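 note: 0% = growth of vehicle-treated control cultures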; conditions: S. cerevisiae rad14 strain growth inhibition, active compounds read high
In short: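 Readout: yeast growth inhibition, referenced to vehicle-only cultures. Strain bears a defined alteration in DNA damage repair.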

[17] = at 5.0 µM (retest, dose inferred, filed as 0.5)
[18] = at 50.0 µM (retest, dose inferred, filed as 5.0)

Measured: growth inhibition

CN(C)CCSC1=Nc2ccc(Cl)cc2C(c2ccccc2Cl)=NC1
active: [8]; at 100.0 µM 70%
inactive: [1]; at 100.0 µM 33% | [2]; [17] 11% | [2]; [18] 47% | [2]; at 50.0 µM 50% and 24.2% | [3]; at 1.2 µM -1% | [3]; at 3.7 µM -1% | [3]; at 11.0 µM 4% | [3]; at 33.0 µM 15% | [3]; at 100.0 µM 24% | [4]; [17] 4% | [4]; [18] 8% | [4]; at 50.0 µM 15.7% and -4.25% | [5]; at 1.2 µM -1% | [5]; at 3.7 µM -3% | [5]; [17] 0% | [5]; at 11.0 µM -3% | [5]; at 33.0 µM 9% | [5]; [18] 52% | [5]; at 50.0 µM 61.9% and 10.9% | [5]; at 100.0 µM 50% | [6]; at 1.2 µM -3% | [6]; at 3.7 µM -3% | [6]; at 11.0 µM -8% | [6]; at 33.0 µM -6% | [6]; at 100.0 µM 63% | [7]; at 1.2 µM -1% | [7]; at 3.7 µM -4% | [7]; at 11.0 µM -1% | [7]; at 33.0 µM -27% | [7]; at 100.0 µM 64% | [8]; at 1.2 µM -2% | [8]; at 3.7 µM -1% | [8]; at 11.0 µM 0% | [8]; at 33.0 µM 16% | [9]; [17] 4% | [9]; [18] 28% | [9]; at 50.0 µM 40.2% and 7.1% | [10]; at 1.2 µM -2% | [10]; at 3.7 µM -1% | [10]; at 11.0 µM 6% | [10]; at 33.0 µM 15% | [10]; at 100.0 µM 47%

CNC(=O)ON(C(C)=O)C(=O)NC
active: [2]; [18] 100% | [2]; at 50.0 µM 87.7% | [4]; [18] 99% | [4]; at 50.0 µM 86.2% | [5]; [18] 100%
inactive: [11]; at 1.2 µM -27% | [11]; at 3.7 µM -14% | [11]; at 11.0 µM -22% | [11]; at 33.0 µM -38% | [11]; at 100.0 µM -24% | [12]; at 1.2 µM -60% | [12]; at 3.7 µM -52% | [12]; at 11.0 µM -58% | [12]; at 33.0 µM -65% | [12]; at 100.0 µM -60% | [13]; at 1.2 µM -19% | [13]; at 3.7 µM -15% | [13]; at 11.0 µM -15% | [13]; at 33.0 µM -6% | [13]; at 100.0 µM 42% | [14]; at 1.2 µM -9% | [14]; at 3.7 µM 0% | [14]; at 11.0 µM 0% | [14]; at 33.0 µM 8% | [14]; at 100.0 µM 12% | [15]; at 1.2 µM -17% | [15]; at 3.7 µM -40% | [15]; [17] 13% | [15]; at 11.0 µM -20% | [15]; at 33.0 µM -17% | [15]; [18] 26% | [15]; at 100.0 µM -4% | [1]; at 1.2 µM -9% | [1]; at 3.7 µM -4% | [1]; [17] 2% | [1]; at 11.0 µM 5% | [1]; at 33.0 µM 4% | [1]; [18] 31% | [1]; at 100.0 µM -9% | [16]; at 1.2 µM -47% | [16]; at 3.7 µM -35% | [16]; at 11.0 µM -48% | [16]; at 33.0 µM -47% | [16]; at 100.0 µM -47% | [2]; [17] 62% | [3]; at 1.2 µM -30% | [3]; at 3.7 µM 2% | [3]; at 11.0 µM 19% | [3]; at 33.0 µM 14% | [3]; at 100.0 µM 11% | [4]; [17] 35% | [5]; at 1.2 µM 3% | [5]; at 3.7 µM 4% | [5]; [17] 31% | [5]; at 11.0 µM 23% | [5]; at 33.0 µM 35% | [5]; at 50.0 µM 52% | [5]; at 100.0 µM 60% | [6]; at 1.2 µM -24% | [6]; at 3.7 µM -20% | [6]; at 11.0 µM -22% | [6]; at 33.0 µM -42% | [6]; at 100.0 µM -10% | [7]; at 1.2 µM -43% | [7]; at 3.7 µM -27% | [7]; at 11.0 µM -11% | [7]; at 33.0 µM 4% | [7]; at 100.0 µM -9% | [8]; at 1.2 µM -26% | [8]; at 3.7 µM -49% | [8]; at 11.0 µM -13% | [8]; at 33.0 µM -15% | [8]; at 100.0 µM -19% | [9]; [17] 12% | [9]; [18] 22% | [10]; at 1.2 µM -6% | [10]; at 3.7 µM -24% | [10]; at 11.0 µM -21% | [10]; at 33.0 µM 0% | [10]; at 100.0 µM 24%

Nc1nc(N)c2c(Cl)c(CNc3ccc(C(=O)NC(CC(=O)O)C(=O)O)cc3)ccc2n1 (stereo unspecified)
active: [11]; at 33.0 µM 80% | [11]; at 100.0 µM 91% | [12]; at 100.0 µM 74% | [15]; at 50.0 µM 77.5% | [15]; at 100.0 µM 80% | [1]; at 11.0 µM 75% | [1]; at 33.0 µM 93% | [1]; [18] 90% | [1]; at 50.0 µM 87.8% | [1]; at 100.0 µM 95% | [5]; at 100.0 µM 72% | [10]; at 33.0 µM 78% | [10]; at 100.0 µM 84%
inactive: [11]; at 1.2 µM 40% | [11]; at 3.7 µM 35% | [11]; at 11.0 µM 52% | [12]; at 1.2 µM 19% | [12]; at 3.7 µM 15% | [12]; at 11.0 µM 17% | [12]; at 33.0 µM 42% | [13]; at 1.2 µM 10% | [13]; at 3.7 µM 6% | [13]; at 11.0 µM 13% | [13]; at 33.0 µM 17% | [13]; at 100.0 µM 41% | [15]; at 1.2 µM 12% | [15]; at 3.7 µM 18% | [15]; [17] 8% | [15]; at 11.0 µM 14% | [15]; at 33.0 µM 65% | [15]; [18] 47% | [1]; at 1.2 µM 14% | [1]; at 3.7 µM 28% | [1]; [17] 0% | [2]; [17] 20% | [2]; [18] 50% | [2]; at 50.0 µM 55.5% | [3]; at 1.2 µM -5% | [3]; at 3.7 µM 15% | [3]; at 11.0 µM 12% | [3]; at 33.0 µM 22% | [3]; at 100.0 µM 34% | [4]; [17] 20% | [4]; [18] 16% | [4]; at 50.0 µM 19.4% | [5]; at 1.2 µM 3% | [5]; at 3.7 µM -10% | [5]; [17] -9% | [5]; at 11.0 µM 14% | [5]; at 33.0 µM 7% | [5]; [18] 26% | [5]; at 50.0 µM 43.5% | [6]; at 1.2 µM -42% | [6]; at 3.7 µM -44% | [6]; at 11.0 µM -42% | [6]; at 33.0 µM -1% | [6]; at 100.0 µM 28% | [7]; at 1.2 µM 16% | [7]; at 3.7 µM 12% | [7]; at 11.0 µM 1% | [7]; at 33.0 µM 25% | [7]; at 100.0 µM 44% | [8]; at 1.2 µM 30% | [8]; at 3.7 µM 22% | [8]; at 11.0 µM 31% | [8]; at 33.0 µM 45% | [8]; at 100.0 µM 66% | [9]; [17] 12% | [9]; [18] 46% | [9]; at 50.0 µM 52.1% | [10]; at 1.2 µM 48% | [10]; at 3.7 µM 54% | [10]; at 11.0 µM 57%
